# Screens (PubChem)
# uPA generation = cell surface uPA generation inhibition; cell surface uPA generation assay, qHTS; Potency, µM (highest dose often 38.3 µM), without a hit: at the top dose activity change, negative = inhibition, most hits filed as inhibitors; 330,000 compounds, 0.31% hits; AID 540303; active = well fitted inhibition curve with a large enough effect; inconclusive = small, poorly fitted or top-dose-only effect; inactive = no such curve, though single readings can be large or run the other way; tested in mouse RAW 264.7 cells; note: potency is the fitted concentration of half-maximal effect; % is set by controls: 0 for no effect and ±100 for the full control effect; nearly all actives have a fitted effect of over 55% in size
# TGFb inhibitor = inhibitors of TGF-b signaling; HepG2 CAGA-GFP TGF-b/SMAD3 reporter, GFP fluorescence, 18 h; TGF-beta stimulated, 500 pg/mL final; Potency, µM (series often up to 46.1 µM), for the others: top-dose activity, negative = inhibition, usual class: inhibitors; 410,000 compounds, 1.2% hits; note: potency is the fitted concentration of half-maximal effect; % is set by controls: 0 for no effect and ±100 for the full control effect; nearly all actives have a fitted effect of over 65% in size
#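 GFP signal (ex488/em500-530) from TGF-beta-stimulated HEPG2 CAGA-GFP cells, 500 pg/mL final, 18 h at 37 degrees C in DMEM plus 1% FBS, normalized to unstimulated and DMSO-stimulated controls.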
# ATXN viability = cell viability loss in ATXN counter-screen; S2 cells (HEK-293 line with an ATXN2-luciferase reporter) viability, CellTiter-Fluor protease fluorescence, 24 h; Potency, µM (highest dose often 56.7 µM), actives largely listed as cytotoxic; 400,000 compounds, 0.49% hits; AID 651635; note: potency is the fitted concentration of half-maximal effect; nearly all actives have a fitted effect of over 40% in size
# ATXN2 expr inh = inhibitors of ATXN2 expression; HEK-293 ATXN2-luciferase reporter, luminescence, 24 h; Potency, µM (doses to about 57 µM), inactives show top-dose activity change, negative = inhibition, usual class: inhibitors; 360,000 compounds, 0.72% hits; note: potency is the fitted concentration of half-maximal effect; % is set by controls: 0 for no effect and ±100 for the full control effect; nearly all actives have a fitted effect of over 55% in size
#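 qHTS (up to 57 uM final) was run with 24 h compound exposure of reporter cells at 37 °C. Each well was multiplexed: SteadyGlo luminescence measured ATXN2-luciferase expression after a fluorogenic Gly-Phe-AFC viability readout (25 uM final).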
# HepG2 viability = counter-screen for TGF-b inhibitors: cytotoxicity in HepG2 cells. HepG2 CAGA-GFP viability, ATP luminescence, 18 h. Potency, µM (top dose mostly 46.1 µM), for inactives: at the highest dose activity change, negative = cytotoxicity, usual class: cytotoxic. 410,000 compounds, 0.76% hits. AID 588856; note: potency is the fitted concentration of half-maximal effect
#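 HepG2 CAGA-GFP cells (1000/well, DMEM with 1% FBS) received compound, then TGF-beta at 500 pg/mL final, and were incubated 18 hours at 37 degrees C. Viability was read by CellTiter-Glo luminescence. Media-only wells were set as complete cell-killing and DMSO as no toxicity.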
# Giardia killer = Giardia lamblia killing. Giardia lamblia trophozoite viability. activity change, % at 7.66 µM, hits read low. 340,000 compounds, 0.15% hits; in the data active = activity change below about -80%; inconclusive = between about -30% and that limit;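 note: parasites exposed to compound for two days anaerobically before the ATP read; % is set by controls: 0 for no effect and ±100 for the full control effect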
#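 Giardia trophozoites, 100 cells per well, were exposed to compounds for 48 hrs at 37 deg C under anaerobic conditions; viability was then read as ATP content by bioluminescence after 15-30 min at room temperature.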
# An asterisk follows results filed as active; i = inactive; u = inconclusive; x = not tested or not shown; [ ] = remark or other dose. In the library only some 2.6% were active in any assay of this set; here they are far more common. Unless noted, calls come from the whole dose curve; as a rule, active = well fitted curve in the direction sought with a large enough effect; inconclusive = small, poorly fitted or top-dose-only effect, or another doubt; inactive = no such curve, though single readings can be large; an effect the other way counts as inactive or inconclusive.
SMILES,uPA generation,TGFb inhibitor,ATXN viability,ATXN2 expr inh,HepG2 viability,Giardia killer
CN(C)c1ccc(N=Cc2ccncc2)cc1,x,-29.0%,x,x,-34.0%,x
COc1ccc(C2Nc3ccc(NC(C)=O)cc3C(=O)N2Cc2ccccc2)cc1COc1ccc(NC(C)=O)cc1 (stereo not given),x,x,x,x,x,-10.6
COC(=O)C1CCN(Cc2ccc3c(c2)CN(C(=O)c2cc(C4CC4)on2)CCO3)CC1,x,x,i,x,x,x
CC(NC(=O)CCl)c1ccc(Cl)c(Cl)c1 (stereo not given),-10.2%,u,u,u,17.8µM*,-6.8
COCc1c(C(=O)NC2CCCCCC2)cnn1-c1nccc(-c2cc(C)sc2C)n1,x,x,i,x,x,x
CC(C)(C)OC(=O)NC1CNNC1=O (stereo not given),0.2%,u,i,6.0%,3.4%,15.8
Cc1ccc(NC(=O)c2nc(S(=O)(=O)Cc3ccccc3F)ncc2Cl)cc1,x,u,x,x,10µM*,x
O=C1SC(Nc2ccccc2)C(=O)N1c1ccccc1 (stereo not given),x,x,x,x,x,10.5
Oc1ccc(CNc2ccccc2)c2cccnc12,-7.1%,u,i,-35.5%,-51.5%,-21.0
CC(C)C[C@H]1CN([C@@H](CC(C)C)CN2CCC[C@@H]2CN2C(=O)C(=O)NC[C@@H]2Cc2ccccc2)C(=O)C(=O)N1CC1CCCCC1,6.3%,17.8µM*,u,-33.7%,-37.8%,-14.0
CNc1oc(-c2ccc(F)cc2)nc1S(=O)(=O)c1ccccc1,-1.1%,-5.1%,u,-13.3%,-15.7%,6.9
Cc1ccc(Cl)cc1-c1ccc(C=Nc2ccc(N3CCOCC3)cc2)o1,-11.4%,11.2µM*,i,u,-39.9%,3.3
CNC(CC(=O)c1ccc([N+](=O)[O-])cc1)C(Cl)(Cl)Cl (stereo not given),-3.5%,3.16µM*,28.2µM*,25.1µM*,10µM*,2.6
CC(C)C(NC(=O)c1ccccn1)c1nnc2n1CCN(Cc1ccc3ccccc3c1)CC2 (stereo not given),x,x,i,x,x,x
COc1ccc(OC)c(/C=C/c2c3ccccc3cc[n+]2C)c1,x,-7.8%,x,x,-9.2%,x
O=[N+]([O-])c1ccc(Cl)c(S(=O)(=O)/N=C(/Sc2ccc(Br)cc2)c2ccccc2)c1,x,9.7%,x,x,7.9%,-20.2
Cc1cc2nc(-c3ccc[nH]c3=O)[nH]c2cc1C,0.891µM*,u,x,x,0.891µM*,-93.7*
CC1CCCC(NC(=O)COC(=O)c2ccc([N+](=O)[O-])o2)C1C (stereo not given),0.9%,-24.8%,i,-18.0%,3.16µM*,-9.0
COc1ccc(NC(=S)NC(NC(=O)c2cccc(Cl)c2)C(Cl)(Cl)Cl)c([N+](=O)[O-])c1 (stereo not given),-15.4%,22.4µM*,u,u,-56.1%,2.0
CCc1ccccc1NC(=O)CN1CCCN(Cc2cc(C)ccc2C)S1(=O)=O,x,17.8µM*,x,x,-35.0%,x
CC(=O)Nc1ccc(/C=C/c2sc3ccccc3[n+]2CCCCI)cc1,x,15.3%,x,x,-20.6%,x
Clc1ccc(-n2cccc2CN2CCOc3ccc(CN4CCOCC4)cc3C2)nc1,x,x,i,x,x,x
O=C(Nc1ccc2[nH]ccc2c1)c1ccc(F)cc1,0.891µM*,-7.5%,i,x,-25.8%,-83.2*
O=C1OCCN1/N=C/c1ccc([N+](=O)[O-])o1,-26.5%,-27.0%,i,-26.8%,-9.3%,-92.2*
CN(C)CC1CCC/C(=C\c2ccc(OC(=O)/C=C/c3ccc(Cl)c(Cl)c3)cc2)C1=O (stereo not given),5.1%,-0.1%,u,-12.0%,-17.3%,13.2
CCOc1ccc(CCN2C(=O)C(=O)N([C@@H](CC(C)C)CN3CCC[C@@H]3CN3C(=O)C(=O)NC[C@@H]3CC(C)C)C[C@@H]2Cc2ccccc2)cc1,x,20µM*,x,u,-1.7%,x
